Experimental findings from ChEMBL document CHEMBL1961873, “Compounds: GSK PKIS; Assays: Nanosyn kinase panel” (2012) are described below.

The inhibition is the drop in the measured response relative to a control, in per cent.

For test [1], the target named is Fibroblast growth factor receptor 4 (Homo sapiens) (UniProt P22455). Particulars: at 1 µM.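 Also: reported figure is the averaged percent inhibition of FGFR4, from the GSK PKIS kinase screening panel.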
Test [2] concerns the target Tyrosine-protein kinase Fgr (Homo sapiens) (UniProt P09769). As to conditions: at 0.1 µM.
Test [3] has the same target. As to conditions: at 1 µM.
The target in test [4] is Vascular endothelial growth factor receptor 1 (Homo sapiens) (UniProt P17948). As to conditions: at 0.1 µM.
Test [5] has the same target. Particulars: at 1 µM.
Test [6] concerns the target Receptor-type tyrosine-protein kinase FLT3 (Homo sapiens) (UniProt P36888). Particulars: at 0.1 µM.
Test [7] has the same target. As to conditions: at 1 µM.
The subject of test [8] is T1, Receptor-type tyrosine-protein kinase FLT3 (Homo sapiens), P36888 [D835Y].
T1 sequence (whole entry): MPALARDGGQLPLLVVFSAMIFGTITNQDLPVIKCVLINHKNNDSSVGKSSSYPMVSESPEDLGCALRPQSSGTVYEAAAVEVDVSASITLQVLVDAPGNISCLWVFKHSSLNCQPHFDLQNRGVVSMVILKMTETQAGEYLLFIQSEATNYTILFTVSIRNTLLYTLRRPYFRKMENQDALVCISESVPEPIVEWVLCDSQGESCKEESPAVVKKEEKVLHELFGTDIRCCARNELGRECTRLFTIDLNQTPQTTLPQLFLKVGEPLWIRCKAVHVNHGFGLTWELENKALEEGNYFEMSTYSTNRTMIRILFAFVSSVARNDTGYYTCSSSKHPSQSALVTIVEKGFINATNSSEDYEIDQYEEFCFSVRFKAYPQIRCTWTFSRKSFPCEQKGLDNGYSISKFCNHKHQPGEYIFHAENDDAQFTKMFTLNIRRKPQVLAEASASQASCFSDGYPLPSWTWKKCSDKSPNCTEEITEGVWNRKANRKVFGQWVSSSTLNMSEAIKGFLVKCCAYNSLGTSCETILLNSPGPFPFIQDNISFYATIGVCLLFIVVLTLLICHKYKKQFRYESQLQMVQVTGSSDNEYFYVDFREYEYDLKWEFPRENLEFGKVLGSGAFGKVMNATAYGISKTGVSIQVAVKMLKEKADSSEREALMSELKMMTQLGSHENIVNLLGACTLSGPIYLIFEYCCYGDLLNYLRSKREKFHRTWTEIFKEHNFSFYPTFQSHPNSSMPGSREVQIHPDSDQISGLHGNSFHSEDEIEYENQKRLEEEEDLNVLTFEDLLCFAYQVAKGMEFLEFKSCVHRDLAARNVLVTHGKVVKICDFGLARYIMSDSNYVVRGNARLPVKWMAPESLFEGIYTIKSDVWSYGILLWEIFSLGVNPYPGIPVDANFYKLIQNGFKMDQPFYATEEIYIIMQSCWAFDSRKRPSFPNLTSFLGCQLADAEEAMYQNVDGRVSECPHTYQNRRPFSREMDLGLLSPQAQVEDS
As to conditions: at 0.1 µM.

The target in test [9] is Non-receptor tyrosine-protein kinase TYK2 (Homo sapiens) (UniProt P29597). Particulars: at 1 µM.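 Also: values are mean percent inhibition of TYK2 kinase.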
Test [10] has as its target T2, Tyrosine-protein kinase receptor TYRO3 (Homo sapiens) (UniProt Q06418).
T2 sequence (whole entry): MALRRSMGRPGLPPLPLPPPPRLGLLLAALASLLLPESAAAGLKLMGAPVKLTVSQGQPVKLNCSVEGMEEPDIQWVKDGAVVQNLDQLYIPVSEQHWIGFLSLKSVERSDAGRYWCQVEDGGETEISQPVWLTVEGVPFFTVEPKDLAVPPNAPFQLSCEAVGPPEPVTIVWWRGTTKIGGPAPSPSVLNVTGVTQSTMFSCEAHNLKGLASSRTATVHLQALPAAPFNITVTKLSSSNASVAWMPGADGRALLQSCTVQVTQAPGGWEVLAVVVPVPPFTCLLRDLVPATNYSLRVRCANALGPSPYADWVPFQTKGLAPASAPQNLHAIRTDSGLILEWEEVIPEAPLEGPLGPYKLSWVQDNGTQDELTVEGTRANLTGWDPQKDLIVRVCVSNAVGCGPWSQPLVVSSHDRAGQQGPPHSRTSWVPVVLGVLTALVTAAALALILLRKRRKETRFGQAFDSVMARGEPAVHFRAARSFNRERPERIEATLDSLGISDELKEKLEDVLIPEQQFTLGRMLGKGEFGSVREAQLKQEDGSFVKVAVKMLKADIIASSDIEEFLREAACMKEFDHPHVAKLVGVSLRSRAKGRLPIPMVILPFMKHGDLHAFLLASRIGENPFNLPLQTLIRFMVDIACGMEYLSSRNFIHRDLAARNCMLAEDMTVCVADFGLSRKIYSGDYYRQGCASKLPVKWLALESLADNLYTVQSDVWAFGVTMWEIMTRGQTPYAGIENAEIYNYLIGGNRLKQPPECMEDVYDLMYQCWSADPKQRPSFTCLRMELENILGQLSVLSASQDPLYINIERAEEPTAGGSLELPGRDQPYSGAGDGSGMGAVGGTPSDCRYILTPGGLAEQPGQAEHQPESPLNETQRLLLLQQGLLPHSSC
Particulars: at 0.1 µM.

The target in test [11] is T2, Tyrosine-protein kinase receptor TYRO3 (Homo sapiens). Particulars: at 1 µM.
Test [12] deals with Tyrosine-protein kinase Yes (Homo sapiens) (UniProt P07947). As to conditions: at 0.1 µM.
The target is the same in test [13]. As to conditions: at 1 µM.
In test [14] the target is T3, Tyrosine-protein kinase ZAP-70 (Homo sapiens) (UniProt P43403).
T3 sequence (whole entry): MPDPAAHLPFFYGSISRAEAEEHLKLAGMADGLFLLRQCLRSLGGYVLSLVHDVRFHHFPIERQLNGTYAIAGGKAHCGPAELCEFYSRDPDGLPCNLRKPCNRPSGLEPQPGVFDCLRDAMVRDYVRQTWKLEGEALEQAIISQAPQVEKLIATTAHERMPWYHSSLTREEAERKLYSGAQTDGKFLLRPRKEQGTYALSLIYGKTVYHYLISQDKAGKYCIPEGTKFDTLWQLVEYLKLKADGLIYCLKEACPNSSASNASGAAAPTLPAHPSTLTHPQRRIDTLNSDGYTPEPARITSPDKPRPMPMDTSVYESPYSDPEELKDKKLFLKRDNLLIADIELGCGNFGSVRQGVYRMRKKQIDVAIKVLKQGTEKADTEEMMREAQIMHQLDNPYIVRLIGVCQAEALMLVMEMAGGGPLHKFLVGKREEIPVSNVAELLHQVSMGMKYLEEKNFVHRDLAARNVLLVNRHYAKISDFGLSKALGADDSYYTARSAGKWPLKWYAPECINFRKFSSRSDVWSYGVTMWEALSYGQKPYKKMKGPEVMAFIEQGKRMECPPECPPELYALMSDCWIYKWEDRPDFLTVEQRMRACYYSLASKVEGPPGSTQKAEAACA
As to conditions: at 0.1 µM.

For test [15], the target named is T3, Tyrosine-protein kinase ZAP-70 (Homo sapiens). Particulars: at 1 µM.
Test [16] has as its target Serine/threonine-protein kinase B-raf (Homo sapiens) (UniProt P15056). Particulars: at 0.1 µM.
Test [17] has the same target. As to conditions: at 1 µM.
For test [18], the system named is Serine/threonine-protein kinase B-raf (Homo sapiens), P15056 [V600E]. As to conditions: at 0.1 µM.
Test [19] shares this test system. As to conditions: at 1 µM.
In test [20] the target is RAF proto-oncogene serine/threonine-protein kinase (Homo sapiens) (UniProt P04049). As to conditions: at 0.1 µM.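 Also: values are mean CRAF kinase inhibition from profiling of the GSK Published Kinase Inhibitor Set.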
RAF proto-oncogene serine/threonine-protein kinase (Homo sapiens), sequence (P04049 whole entry): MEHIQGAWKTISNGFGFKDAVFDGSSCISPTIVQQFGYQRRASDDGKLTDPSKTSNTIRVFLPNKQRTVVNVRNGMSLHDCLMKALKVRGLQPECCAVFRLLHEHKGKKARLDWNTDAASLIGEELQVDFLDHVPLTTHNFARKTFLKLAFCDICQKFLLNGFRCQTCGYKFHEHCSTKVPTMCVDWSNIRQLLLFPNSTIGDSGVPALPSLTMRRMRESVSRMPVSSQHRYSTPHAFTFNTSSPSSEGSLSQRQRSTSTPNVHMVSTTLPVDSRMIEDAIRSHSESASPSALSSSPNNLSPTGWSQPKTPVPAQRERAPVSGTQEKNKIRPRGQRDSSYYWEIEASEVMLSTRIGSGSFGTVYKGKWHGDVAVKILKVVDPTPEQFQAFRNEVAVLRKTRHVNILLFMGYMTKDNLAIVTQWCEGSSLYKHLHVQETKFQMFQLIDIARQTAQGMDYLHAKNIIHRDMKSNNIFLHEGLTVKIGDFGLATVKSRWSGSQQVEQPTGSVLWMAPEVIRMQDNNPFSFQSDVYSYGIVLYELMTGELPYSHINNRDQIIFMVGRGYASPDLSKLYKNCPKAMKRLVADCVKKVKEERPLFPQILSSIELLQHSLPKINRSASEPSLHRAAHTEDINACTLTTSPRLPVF

Serine/threonine-protein kinase B-raf (Homo sapiens), sequence (P15056 whole entry): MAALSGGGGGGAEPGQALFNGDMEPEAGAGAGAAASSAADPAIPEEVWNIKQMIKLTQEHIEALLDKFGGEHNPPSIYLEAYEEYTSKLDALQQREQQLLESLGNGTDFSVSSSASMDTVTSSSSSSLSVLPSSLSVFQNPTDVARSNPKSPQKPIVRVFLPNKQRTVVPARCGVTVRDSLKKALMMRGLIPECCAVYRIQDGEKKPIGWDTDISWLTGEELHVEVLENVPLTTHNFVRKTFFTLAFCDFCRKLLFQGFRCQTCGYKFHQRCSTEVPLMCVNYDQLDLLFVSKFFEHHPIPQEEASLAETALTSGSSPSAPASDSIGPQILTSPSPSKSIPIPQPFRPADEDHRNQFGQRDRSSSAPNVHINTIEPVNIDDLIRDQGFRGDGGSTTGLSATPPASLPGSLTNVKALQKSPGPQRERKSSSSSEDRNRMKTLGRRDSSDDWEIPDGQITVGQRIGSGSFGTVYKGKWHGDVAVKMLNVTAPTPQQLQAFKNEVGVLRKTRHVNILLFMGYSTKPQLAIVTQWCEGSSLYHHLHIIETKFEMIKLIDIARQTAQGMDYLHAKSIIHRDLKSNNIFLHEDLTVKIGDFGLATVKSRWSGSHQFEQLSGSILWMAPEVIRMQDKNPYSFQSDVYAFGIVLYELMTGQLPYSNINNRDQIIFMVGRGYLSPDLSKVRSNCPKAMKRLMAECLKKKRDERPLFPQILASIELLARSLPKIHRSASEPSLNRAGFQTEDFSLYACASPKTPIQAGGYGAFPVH
Non-receptor tyrosine-protein kinase TYK2 (Homo sapiens), sequence (P29597 whole entry): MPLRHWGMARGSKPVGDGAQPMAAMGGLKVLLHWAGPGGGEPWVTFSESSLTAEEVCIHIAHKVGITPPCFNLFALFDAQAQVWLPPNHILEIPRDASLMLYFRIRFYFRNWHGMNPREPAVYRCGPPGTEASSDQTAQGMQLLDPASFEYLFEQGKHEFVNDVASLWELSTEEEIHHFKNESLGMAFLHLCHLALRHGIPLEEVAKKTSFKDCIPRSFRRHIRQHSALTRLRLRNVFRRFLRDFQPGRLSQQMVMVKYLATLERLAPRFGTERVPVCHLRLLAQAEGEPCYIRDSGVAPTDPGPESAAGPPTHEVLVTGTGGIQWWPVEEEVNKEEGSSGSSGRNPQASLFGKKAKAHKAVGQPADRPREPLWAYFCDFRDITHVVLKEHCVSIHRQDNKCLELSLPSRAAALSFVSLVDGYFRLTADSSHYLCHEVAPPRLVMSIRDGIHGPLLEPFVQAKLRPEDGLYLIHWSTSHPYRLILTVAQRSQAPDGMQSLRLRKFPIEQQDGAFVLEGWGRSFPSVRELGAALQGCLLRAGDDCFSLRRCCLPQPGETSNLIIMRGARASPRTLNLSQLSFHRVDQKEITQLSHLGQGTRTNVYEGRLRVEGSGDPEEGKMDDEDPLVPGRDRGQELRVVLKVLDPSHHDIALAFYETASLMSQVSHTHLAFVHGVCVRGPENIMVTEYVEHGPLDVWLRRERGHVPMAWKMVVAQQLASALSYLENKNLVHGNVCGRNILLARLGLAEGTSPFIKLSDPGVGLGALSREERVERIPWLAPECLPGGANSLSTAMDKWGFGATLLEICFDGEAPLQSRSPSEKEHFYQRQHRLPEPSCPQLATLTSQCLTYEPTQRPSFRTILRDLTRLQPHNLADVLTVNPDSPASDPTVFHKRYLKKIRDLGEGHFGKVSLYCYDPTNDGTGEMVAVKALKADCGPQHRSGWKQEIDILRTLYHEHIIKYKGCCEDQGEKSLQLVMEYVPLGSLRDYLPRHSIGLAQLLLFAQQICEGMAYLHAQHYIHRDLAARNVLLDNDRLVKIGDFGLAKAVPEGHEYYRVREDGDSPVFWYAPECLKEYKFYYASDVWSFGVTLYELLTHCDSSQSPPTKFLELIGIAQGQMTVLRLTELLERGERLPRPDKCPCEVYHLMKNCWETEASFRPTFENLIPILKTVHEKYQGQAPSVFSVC
Tyrosine-protein kinase Yes (Homo sapiens), sequence (P07947 2-543 limits assumed): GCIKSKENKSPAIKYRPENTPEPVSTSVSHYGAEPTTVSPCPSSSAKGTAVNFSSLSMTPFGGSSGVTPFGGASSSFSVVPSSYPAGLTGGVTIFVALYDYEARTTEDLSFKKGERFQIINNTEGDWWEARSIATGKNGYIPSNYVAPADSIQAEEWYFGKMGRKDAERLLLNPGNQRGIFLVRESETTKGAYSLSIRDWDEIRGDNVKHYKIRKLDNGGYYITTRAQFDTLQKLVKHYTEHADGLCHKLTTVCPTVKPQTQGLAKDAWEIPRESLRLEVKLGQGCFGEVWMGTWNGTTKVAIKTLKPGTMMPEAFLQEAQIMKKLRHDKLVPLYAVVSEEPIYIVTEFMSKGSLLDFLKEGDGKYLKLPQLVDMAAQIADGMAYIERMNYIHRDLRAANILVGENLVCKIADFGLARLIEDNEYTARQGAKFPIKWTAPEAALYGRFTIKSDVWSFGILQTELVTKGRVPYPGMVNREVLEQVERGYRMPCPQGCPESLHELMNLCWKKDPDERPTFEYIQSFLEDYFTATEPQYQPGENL
Vascular endothelial growth factor receptor 1 (Homo sapiens), sequence (P17948 whole entry): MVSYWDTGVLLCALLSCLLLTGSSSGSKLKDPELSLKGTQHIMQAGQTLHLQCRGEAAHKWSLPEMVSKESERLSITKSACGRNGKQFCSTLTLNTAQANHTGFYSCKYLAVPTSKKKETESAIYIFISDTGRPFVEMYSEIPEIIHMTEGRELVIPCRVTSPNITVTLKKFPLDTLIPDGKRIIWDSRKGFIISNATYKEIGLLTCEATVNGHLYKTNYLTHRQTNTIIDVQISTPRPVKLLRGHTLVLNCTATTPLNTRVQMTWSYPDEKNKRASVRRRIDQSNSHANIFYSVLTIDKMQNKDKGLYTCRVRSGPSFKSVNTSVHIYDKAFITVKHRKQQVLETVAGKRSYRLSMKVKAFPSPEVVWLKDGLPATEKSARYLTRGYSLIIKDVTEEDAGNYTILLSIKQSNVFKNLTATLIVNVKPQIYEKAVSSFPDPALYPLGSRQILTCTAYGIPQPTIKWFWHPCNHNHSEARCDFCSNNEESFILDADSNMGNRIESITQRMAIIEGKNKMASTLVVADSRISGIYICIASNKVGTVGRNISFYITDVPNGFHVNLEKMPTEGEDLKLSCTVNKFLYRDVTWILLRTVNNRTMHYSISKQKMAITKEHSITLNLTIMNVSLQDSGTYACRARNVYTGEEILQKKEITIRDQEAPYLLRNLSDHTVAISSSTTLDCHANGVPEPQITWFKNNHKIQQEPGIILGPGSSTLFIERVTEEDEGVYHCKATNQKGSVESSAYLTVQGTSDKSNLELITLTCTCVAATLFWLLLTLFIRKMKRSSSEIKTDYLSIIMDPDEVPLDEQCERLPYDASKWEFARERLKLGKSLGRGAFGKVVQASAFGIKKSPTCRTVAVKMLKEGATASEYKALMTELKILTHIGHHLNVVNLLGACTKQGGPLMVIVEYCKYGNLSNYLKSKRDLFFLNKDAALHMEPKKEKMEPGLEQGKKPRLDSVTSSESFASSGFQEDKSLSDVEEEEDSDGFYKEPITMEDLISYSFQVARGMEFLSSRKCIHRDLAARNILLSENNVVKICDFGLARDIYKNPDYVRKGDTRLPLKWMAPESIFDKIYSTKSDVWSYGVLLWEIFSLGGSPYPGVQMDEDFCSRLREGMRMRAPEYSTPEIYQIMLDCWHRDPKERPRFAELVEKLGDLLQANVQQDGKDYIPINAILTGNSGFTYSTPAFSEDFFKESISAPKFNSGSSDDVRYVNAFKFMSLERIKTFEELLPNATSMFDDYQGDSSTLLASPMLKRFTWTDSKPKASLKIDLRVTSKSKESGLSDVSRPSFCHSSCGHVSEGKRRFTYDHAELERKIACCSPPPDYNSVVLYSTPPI
Tyrosine-protein kinase Fgr (Homo sapiens), sequence (P09769 2-529 limits assumed): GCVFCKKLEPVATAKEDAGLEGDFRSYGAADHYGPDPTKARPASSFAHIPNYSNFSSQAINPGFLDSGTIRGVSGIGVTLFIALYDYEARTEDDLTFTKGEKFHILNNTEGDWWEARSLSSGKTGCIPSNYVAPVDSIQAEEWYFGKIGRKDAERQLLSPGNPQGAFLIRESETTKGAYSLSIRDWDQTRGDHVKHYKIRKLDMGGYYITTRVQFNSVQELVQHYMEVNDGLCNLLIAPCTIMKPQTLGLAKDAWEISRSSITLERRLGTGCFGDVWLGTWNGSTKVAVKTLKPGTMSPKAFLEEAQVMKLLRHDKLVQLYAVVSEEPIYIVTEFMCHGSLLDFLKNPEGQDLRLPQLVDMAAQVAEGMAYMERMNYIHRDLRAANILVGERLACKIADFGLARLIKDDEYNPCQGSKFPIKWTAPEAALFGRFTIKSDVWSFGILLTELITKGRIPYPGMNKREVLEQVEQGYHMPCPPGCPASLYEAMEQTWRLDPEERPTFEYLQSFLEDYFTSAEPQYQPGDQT
Serine/threonine-protein kinase B-raf (Homo sapiens), P15056 [V600E], sequence (P15056 whole entry V600E): as the sequence (P15056 whole entry) above, with V600E counted along it

In the case of `CN1CCC(n2cnc(-c3ccc(F)cc3)c2-c2ccnc(N)n2)CC1`, the inhibition in test [1] was 4.3%; in test [2], 4.22%; in test [3], 8.36%; in test [4], -0.81%; in [5] it was 2.41%; in test [6], -0.36%. The inhibition in test [7] was 1.76%; in test [8] it was -8.15%; in test [9] it was -0.01%; in test [10], 1.97%; in test [11], 7.48%; in [12], 2.09%. Moreover, the inhibition in test [13] stood at 13.4%; in [14], 1.2%; in test [15] it was 2.81%; in test [16] it was 1.83%; in test [17], 5.24%; in test [18] it was 1.74%. Also, the inhibition in test [19] was 5.35%; in test [20], -0.57%.

With `COc1ccc(-c2cc(-c3c[nH]nc3-c3ccccn3)ccn2)cc1`, the inhibition in test [1] was found to be 6.88%; in [2], 5.33%; in [3], 4.21%; in test [4], 3.66%; in test [5], 8.02%; in [6], 3.81%. The inhibition in [8] was 1.47%; in [9], -4.16%; in [10] it was 2.81%; in [11] it was 4.46%; in [12], 3.5%; in test [13], 7.41%. In addition, the inhibition in test [14] is 1.69%; in test [15], 2.09%; in [16], 7.54%; in [17], 6.98%; in [18] it was 7.82%; in test [19], 6.42%. Further, the inhibition in test [20] is 0.24%.

Turning to `O=S(=O)(CCNCc1ccc(-c2ccc3ncnc(Nc4ccc(OCc5cccc(F)c5)c(Cl)c4)c3c2)o1)c1ccccc1`, the inhibition was found to be 1.88% in [1]; 2.78% in test [2]; 5.07% in [3]; 2.06% in [4]; 4.7% in [5]; 5.79% in test [6]. Moreover, the inhibition in [7] was 4.97%; in test [8], -2.76%; in [9], -2.79%; in test [10], 1.84%; in [11], 3%; in [12] it was 3.79%. Also, the inhibition was 7.66% in test [13]; 2.6% in [14]; 1.7% in test [15]; 8.76% in test [16]; 8.78% in test [17]; 6.36% in test [18]. For the same compound, the inhibition stood at 6.18% in test [19] and 1.16% in test [20].

Take `Fc1ccc(-c2cc(-c3c[nH]nc3-c3ccccn3)ccn2)cc1`: the inhibition in test [1] is -0.52%; in test [2], 5.85%; in test [3] it was 3.11%; in test [4] it was 1.1%; in test [5], 1.96%; in test [6], 2.44%. Besides, the inhibition was 2.5% in test [7]; -6.21% in [8]; -4.52% in [9]; 3.67% in [10]; 5.06% in test [11]; 5.64% in test [12]. Besides, the inhibition came out at 9.04% in [13]; 2.71% in test [14]; 2.35% in test [15]; 6.7% in [16]; 8.05% in test [17]; 9.04% in [18]. The inhibition was determined as 6.61% in test [19] and 0.68% in test [20].

Take `COc1ccc(-c2nn3ncccc3c2-c2ccnc(Nc3ccc4c(c3)OCCO4)n2)cc1`: the inhibition was 1.91% in [1]; 47.9% in test [2]; 79.8% in test [3]; 4.09% in [4]; 26.8% in test [5]; -1.66% in test [6]. Further, the inhibition in test [7] is -0.57%; in test [8], -7.3%; in [9], -1.85%; in test [10], -0.58%; in [11], 9.92%; in test [12] it was 79.3%. Also, the inhibition is 95.8% in [13]; -0.83% in test [15]; 2.67% in [16]; 5.07% in [17]; 1.25% in test [18]; 4.88% in [19]. In addition, the inhibition in [20] was -0.5%.

For the compound `CCn1c(-c2nonc2N)nc2c(C#CC(C)(C)O)ncc(OC3CCNCC3)c21`, the inhibition in test [1] was -1.22%; in test [2], 1.43%; in test [3], 4.57%; in [4], 5.67%; in test [5], 16.4%; in test [6], 3.32%. Also, the inhibition was 3.82% in test [7]; 1.56% in test [8]; -1.36% in test [9]; 2.05% in [10]; 2.44% in test [11]; 1.38% in [12]. The inhibition in test [13] is 5.89%; in test [14], 0.49%; in test [15], 1.77%; in test [16], 3.57%; in [17], 6.35%; in test [18], 4.12%. The inhibition in test [19] is 3.02%; in [20], 8.75%.

Turning to `c1ccc(-c2nc3n(c2-c2ccc4c(c2)OCO4)CCC3)nc1`, the inhibition in test [1] is 1.32%; in test [2] it was -0.63%; in test [3], 0.17%; in test [4] it was 1.18%; in [5] it was 0.86%; in test [6], 1.13%. In addition, the inhibition in [7] is 0.36%; in test [8], -1.36%; in test [9], -1.07%; in [10], 0.75%; in [11], 1.8%; in test [12], 1.3%. The inhibition was found to be 3.94% in test [13]; 4.17% in test [14]; 1.94% in test [15]; 2.61% in [16]; 2.48% in test [17]; 2.01% in test [18]. The inhibition in test [19] was 3.56%; in [20], -0.19%.
